Among all 24,000 compounds or so, about 70 (0.3%) were called active. Cut-off read from the data, not from the text of the source: active = inhibition above about 30%; inconclusive = no clear call, values can overlap the other calls; inactive = below that. What follows is part of a selection rich in actives, with near analogues and random picks from the rest.
Target: N-formyl peptide receptor 2 (Homo sapiens) (UniProt P25090)
Experiment: human FPRL1 ligands by binding competition, primary screen, cell-based, FPR counter-screen, flow cytometry (AID 441);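 note: 0% = buffer alone and 100% = receptor blocker peptide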
Details: FPRL1-expressing cells, fluorescent ligand binding inhibition, stronger effect = higher value, concentration not given here

Sequence of N-formyl peptide receptor 2 (Homo sapiens) (P25090 whole entry, looked up): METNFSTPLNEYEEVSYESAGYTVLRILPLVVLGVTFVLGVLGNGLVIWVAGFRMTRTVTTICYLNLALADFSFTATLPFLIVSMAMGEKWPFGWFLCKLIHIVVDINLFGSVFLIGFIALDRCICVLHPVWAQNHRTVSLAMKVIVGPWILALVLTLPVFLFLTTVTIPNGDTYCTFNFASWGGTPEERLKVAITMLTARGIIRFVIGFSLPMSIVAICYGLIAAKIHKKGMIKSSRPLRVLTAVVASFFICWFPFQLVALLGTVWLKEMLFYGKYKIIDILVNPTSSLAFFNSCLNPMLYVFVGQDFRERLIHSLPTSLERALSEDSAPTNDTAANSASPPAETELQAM

Structure (SMILES)	inhibition
CCOc1ccc(C(CC(=O)O)NC(=O)COc2ccccc2)cc1 (configuration not stated)	0.6% (inactive)
CC(=O)Nc1cc(C(=O)O)ccc1S(=O)(=O)c1ccc(Cl)cc1	-2.1% (inactive)
Cc1cccc(Nc2ccccc2C(=O)NCc2ccco2)c1C	34.3% (active)
Cc1cc(C)c2c(n1)nn1c(N3CCN(c4cccc(Cl)c4)CC3)cc(C)nc21	1.1% (inactive)
COc1ccc(-c2nnc(SCC(=O)NC3CCCCC3)o2)cc1OC	2.7% (inactive)
CCOc1ccc2c(=O)c(-c3ccc4c(c3)OCCCO4)c(C)oc2c1	-9.1% (inactive)
Cn1c(=O)[nH]c(=O)c2c1nc(CN(Cc1ccccc1)Cc1ccccc1)n2CCN1CCOCC1	-0.1% (inactive)
O=c1c2ccccc2[nH]c(=S)n1CCN1CCC(=C(c2ccc(F)cc2)c2ccc(F)cc2)CC1	-11% (inactive)
Cc1nnc(SCCCn2c(N3CCCCC3)nc3c2c(=O)[nH]c(=O)n3C)s1	0.8% (inactive)
CCOC(=O)N1CCN(C(=O)c2ccc3nc4cc(Cl)ccc4c(=O)n3c2)CC1	-10% (inactive)
CCCCOc1ccc(C(=O)NCc2ccco2)cc1	-9.3% (inactive)
COc1ccc(NC(C)=O)cc1NC(=O)CN1CCN(c2ccccn2)CC1	-0.9% (inactive)
Cn1c(C(=O)N2CCC(C(N)=O)CC2)cc2c(=O)n(C)c3ccccc3c21	-1.2% (inactive)
O=C(CN1CCN(c2ccccc2F)CC1)c1ccc2c(c1)OCO2	-9.1% (inactive)
CC1Cc2cc(/C(O)=C3\C(=O)C(=O)N(CCN4CCOCC4)C3c3ccccc3F)ccc2O1 (configuration not stated)	30.8% (active)
CCOc1ccccc1C1CC(c2ccccc2)Nc2nc(N)nn21 (configuration not stated)	0.2% (inactive)
COc1cccc(CN2C(=O)CCC2(C)C(=O)NC2CCCCCC2)c1 (configuration not stated)	7.7% (inactive)
CCCS(=O)(=O)N1CCCC(C(=O)NCCN2CCCCC2C)C1 (configuration not stated)	3.4% (inactive)
COc1ccccc1C(=O)NCCn1cc(SCC(=O)NCc2ccco2)c2ccccc21	2.6% (inactive)
COc1cccc(OCC(O)CN2CCN(CCO)CC2)c1 (configuration not stated)	2.6% (inactive)
O=C1CC(c2cccc(F)c2)C2=C(CCCC2=O)N1 (configuration not stated)	4.1% (inactive)
CCOc1ccc(NC(=O)CCS(=O)(=O)c2cccc3nsnc23)cc1	-3.1% (inactive)
CCOc1cccc(/C(O)=C2/C(=O)C(=O)N(CCOC)C2c2ccncc2)c1 (configuration not stated)	-3.8% (inactive)

Structure (SMILES)	inhibition
CCN1CCN(Cc2c(O)ccc3c(=O)c(-c4ccc(OC)c(OC)c4)c(C(F)(F)F)oc23)CC1	-3.1% (inactive)
Cc1noc(C)c1S(=O)(=O)NCCc1ccc(S(N)(=O)=O)cc1	3% (inactive)
COCCCNC(=O)c1ccc2c(c1)ncn2-c1ccccc1OC	0.4% (inactive)
COc1ccc(-c2noc(-c3cccc(OC)c3OC)n2)cc1OC	-2.6% (inactive)
Cc1cc(NC(=O)c2cc(-c3cccs3)on2)nn1Cc1ccc(Cl)cc1	2% (inactive)
CC(C)Cc1cc(C(=O)Nc2cc(Br)ccc2O)no1	-1.4% (inactive)
O=C(Cn1cnc2c(nnn2Cc2ccc(F)cc2)c1=O)NCc1ccc2c(c1)OCO2	-2.3% (inactive)
COCCCN(C(=O)Cn1ncc2c(=O)oc3ccc(C)cc3c21)C(C)c1ccncc1 (configuration not stated)	-4.1% (inactive)
COc1ccc(/C(O)=C2/C(=O)C(=O)N(CC3CCCO3)C2c2ccc(OC)c(OC)c2)cc1 (configuration not stated)	-7.5% (inactive)
O=C(Nc1cccnc1)c1ccc2c(c1)OCO2	-0.1% (inactive)
CCOc1cccc(-c2nnc3sc(COc4ccc(OC)cc4)nn23)c1	-1% (inactive)
CC1(C)Oc2ccc3ccc(=O)oc3c2/C(=C/NCCO)C1=O	-5.7% (inactive)
CCN(CC)CCNC(=O)C1c2ccccc2C(=O)N(C)C1c1cn(C)c2ccccc12 (configuration not stated)	9.3% (inactive)
COc1ccc(NC(=O)C2CCCN(S(=O)(=O)c3cccc4cccnc34)C2)cc1 (configuration not stated)	-6% (inactive)
COc1ccc(CCNC(=O)c2ccc3c(c2)NC(=O)C(N2CCOCC2)S3)cc1OC (configuration not stated)	0.3% (inactive)
Cc1cc(Nc2ccccc2)n(CCC#N)n1	9.1% (inactive)
COc1ccc(CCNC(=O)CSc2nnc(CNC(=O)c3cccs3)o2)cc1OC	1.2% (inactive)
O=C(NCCCN1CCN(Cc2ccccc2)CC1)C1CCN(S(=O)(=O)N2CCCC2)CC1	2% (inactive)
CCCS(=O)(=O)N1CCC(C(=O)NCCCN(C)Cc2ccccc2)CC1	-2.9% (inactive)
Fc1ccccc1C(c1nnnn1Cc1ccc2c(c1)OCO2)N1CCN(Cc2ccccc2)CC1 (configuration not stated)	10.3% (inactive)
CCCN(CCC)CCNC(=O)c1cc2c(C)nc3ccccc3c2o1	4.8% (inactive)
COc1cc2ccccc2cc1C(=O)Nc1ccc(S(=O)(=O)Nc2cc(C)on2)cc1	1.4% (inactive)
Cn1c(=O)cc(SCC(=O)N2CCN(C(=O)c3ccco3)CC2)c2ccccc21	-1.6% (inactive)

Structure (SMILES)	inhibition
CN(C)/C=C1\C=C(c2ccccc2)OC1=O	-0.8% (inactive)
CCOC(=O)c1nc(-c2ccc3c(c2)OCO3)[nH]c1C	-7.4% (inactive)
Cc1nnc(SCC(=O)N(C(C)C)C(C)C)nc1C	-5.7% (inactive)
COc1ccc(CCNC(=O)c2cc(-c3ccc4c(c3)OCO4)on2)cc1OC	-0.8% (inactive)
COC(=O)C1=C(C)OC(N)=C(C#N)C1c1cc(OC)ccc1OC (configuration not stated)	5.9% (inactive)
COc1cccc(C(CC(=O)NCCN2CCOCC2)NS(=O)(=O)c2ccc(C)cc2)c1OC (configuration not stated)	0.8% (inactive)
CC(=O)c1c(C)c[nH]c1C	6% (inactive)
COc1ccc(NC(=O)CCNC(=O)Cn2ccc3ccccc3c2=O)c(OC)c1	-0.5% (inactive)
C=CCNC(=O)CSc1nc2sc(C)c(C)c2c(=O)[nH]1	-8.9% (inactive)
O=C(CCSCCc1ccccn1)Nc1nccs1	0.5% (inactive)
COc1ccc(S(=O)(=O)NC2(C(F)(F)F)N=C3SCCN3C2=O)cc1 (configuration not stated)	0.8% (inactive)
CCOc1nc(OCC)nc(-n2cc(-c3ccccc3)nn2)n1	3% (inactive)
Cc1cccc(C2c3c(n(C)c(=O)n(C)c3=O)N=C3c4ccccc4C(=O)C32)c1 (configuration not stated)	-4.5% (inactive)
CCOC(=O)N1CCC(NC(=O)Cn2cc3c(n2)CCCCC3)CC1	0.2% (inactive)
CC(=O)NC1CC2CCCC(C1)N2CC(=O)Nc1ccccc1 (configuration not stated)	2.2% (inactive)
Cc1nc2ccc(S(=O)(=O)NCC(=O)O)cc2s1	6.9% (inactive)
CCCCN(CC)C(=O)CN(C)S(=O)(=O)c1cccc2nsnc12	1% (inactive)
O=C(COC(=O)C12CC3CC(CC(C3)C1)C2)NCc1ccco1	0.4% (inactive)
CN(C)S(=O)(=O)c1ccc(Oc2ccc(S(=O)(=O)N(C)C)cc2)cc1	0.3% (inactive)
COc1cc(C2C(C(=O)c3ccc(C)o3)=C(O)C(=O)N2Cc2cccnc2)ccc1O (configuration not stated)	28.1% (inactive)
COc1cccc(NC(=O)C2CCCN2C(=O)OCc2ccccc2)c1 (configuration not stated)	0.3% (inactive)
COc1cc2c(cc1OC)C(c1ccc(C)o1)CC(=O)N2 (configuration not stated)	-0.6% (inactive)
COc1ccccc1N1CCN(c2nc3ccccc3n3nnnc23)CC1	-3.6% (inactive)

Structure (SMILES)	inhibition
CCCn1cc(SCC(N)=O)c2ccccc21	0.9% (inactive)
CC(=O)Nc1ccc(-c2cn3cccnc3n2)cc1	2.3% (inactive)
Brc1cnc(N2CCCC2)nc1N1CCCCC1	0.1% (inactive)
O=C(O)Cc1ccc(NC(=O)C2CCCCC2C(=O)O)cc1 (configuration not stated)	-3.1% (inactive)
Cc1cc(N2C(=O)C(=O)/C(=C(/O)c3ccccc3)C2c2cccc(Br)c2)no1 (configuration not stated)	-8.1% (inactive)
CCOC(=O)N1CCN(C(=O)c2cnc3n(c2=O)CCS3)CC1	-0.5% (inactive)
CC(=O)c1c(C)[nH]c(C(=O)NCCCN2CCCC2)c1C	2.2% (inactive)
CCOC(=O)Nc1ccccc1N1C(=O)c2ccccc2C1=O	-0.1% (inactive)
CCOC(=O)c1cccc(NC(=O)CN(c2ccc(C)cc2)S(=O)(=O)c2c(C)noc2C)c1	-3% (inactive)
O=C(CC1Oc2ccccc2NC1=O)NCCCN1CCN(Cc2ccccc2)CC1 (configuration not stated)	-1.8% (inactive)
COc1ccc(Cc2nnc(NC(=O)Cc3cccs3)s2)cc1	-1.5% (inactive)
CCC1=C(C(=O)OC)C(c2cc(OC)ccc2OC)C(C#N)=C(N)O1 (configuration not stated)	-1.1% (inactive)
C/C(=C(\C#N)C(=O)NCCCN1CCOCC1)N(C)C	-7.6% (inactive)
CC(C)COC(=O)C1C2C=CC3(CN(C(C)c4ccc(Br)cc4)C(=O)C13)O2 (configuration not stated)	17.2% (inactive)
Cc1ncn(C23CC4CC(CC(O)(C4)C2)C3)n1	8.2% (inactive)
O=C(Cc1nn[nH]n1)NCCC1=CCCCC1	3.2% (inactive)
CCOC(=O)c1cnc(-n2nc(C)cc2C)nc1Nc1cccc(C(C)=O)c1	9% (inactive)
Cc1ccc(S(=O)(=O)N2C3C=CC(C3)C2C(=O)O)cc1 (configuration not stated)	0.9% (inactive)
Cc1cccc(NC(=O)CSc2nnc(NC(=O)CN3CCOCC3)s2)c1	8.7% (inactive)
c1ccc(CCn2nnnc2CN2CCN(C3CCCC3)CC2)cc1	-2.3% (inactive)
COc1ccccc1CNC(=O)Cn1cc2c(n1)CCCC2	-1.9% (inactive)
CCOc1ccc(-c2nnn(CC(=O)N3CCN(c4ccc(F)cc4)CC3)n2)cc1OCC	-1.6% (inactive)
Nc1scc(-c2ccncc2)c1Cl	-8.7% (inactive)

Structure (SMILES)	inhibition
CCOc1ccccc1NC(=O)c1cc(S(=O)(=O)N2CCC3(CC2)OCCO3)ccc1F	-14.8% (inactive)
O=C1C(=O)N(CCN2CCOCC2)C(c2ccccn2)/C1=C(/O)c1ccc(Cl)cc1 (configuration not stated)	-6.2% (inactive)
O=C1NC2(CCCCC2)N=C1c1ccccc1	-5.4% (inactive)
COc1cccc(Nc2nnc(SCC(=O)N3CC(C)OC(C)C3)s2)c1 (configuration not stated)	-0.3% (inactive)
CCN(CC)C(=O)CCC(=O)Nc1ccc(C(=O)OC)cc1	4.2% (inactive)
CC1CCC(NS(=O)(=O)c2ccc3c(c2)n(C)c(=O)c(=O)n3C)CC1 (configuration not stated)	-4.7% (inactive)
COC(=O)C1=C(C)Nc2ncnn2C1c1ccco1 (configuration not stated)	0.6% (inactive)
COCCCN1C(=O)C(=O)/C(=C(/O)c2ccc3c(c2)CC(C)O3)C1c1cccnc1 (configuration not stated)	28.3% (inactive)
O=C1CC(c2ccccc2)CC(O)=C1C=NCCN1CCOCC1 (configuration not stated)	1.2% (inactive)
COCCN1C(=O)c2oc3c(C)cc(C)cc3c(=O)c2C1c1cccc(O)c1 (configuration not stated)	-10.9% (inactive)
CC(NC(=O)COc1ccccc1)C(=O)NC1=NCCS1 (configuration not stated)	5.2% (inactive)
CC1=Nn2c(nnc2-c2ccccc2)SC1	4.7% (inactive)
Cc1c(NC(=O)C(C)OC(=O)c2cc3c4ccccc4n(C)c3s2)c(=O)n(-c2ccccc2)n1C (configuration not stated)	0.1% (inactive)
CCOc1ccccc1NC(=O)C1CCN(S(=O)(=O)c2c(C)nn(C)c2C)CC1	-6.7% (inactive)
CCOC(=O)c1ccc(NC(=O)Cn2nnc(-c3ccc(C)cc3)n2)cc1	3.3% (inactive)
C[N+](C)(C)CCOP(=O)([O-])OC[C@H](O)CO	5.6% (inactive)
COc1ccc(-c2ccc(Nc3ccc(S(=O)(=O)N4CCCC4)cc3)nn2)cc1OC	2.7% (inactive)
NC(=O)CCCC1=NS(=O)(=O)c2ccccc2N1	-3.9% (inactive)
Cc1ccc(Nc2cc(=O)n(C3CCCCC3)c(=O)[nH]2)cc1C	-0.5% (inactive)
Cn1c(CNC(=O)C(C)(C)C)nc2ccccc21	-0.3% (inactive)
